Data as given in PubChem BioAssay AID651640 (Broad Institute, 2012).
Out of some 350,000 compounds screened, about 6,000 (1.7%) were called active. Inconclusive results (about 5%) are left out. No stated cut-off is given here; in the data, active means CPE inhibition above about 20% (passing the limit was not always enough); inconclusive means no clear call, values can overlap the other calls; tested in BHK-21 cells. Many of the other results were omitted from the sample, so actives are more common in it than they were.

test: protection of cells from dengue 2 killing – plate reader, single concentration, primary screen (AID 651640); settings: DENV2-infected cells, cytopathic effect rescue, at 9.99 µM, active compounds read high;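 further: 0% = median of neutral control wells and 100% = median of positive control wells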

Structure (SMILES) | CPE inhibition
O=C(c1ccccc1)C(O)(CN1CCCCC1)c1ccccc1 (stereo not given) | 9.29% (inactive)
O=C(NC(=S)N1C[C@H]2C[C@H](C1)c1cccc(=O)n1C2)c1ccc(F)cc1 | -11.6% (inactive)
Cc1ccc(-n2c(C)cc(/C=C3\C(=O)NC(=O)N(C)C3=O)c2C)cc1C | -7.68% (inactive)
CCOC(=O)[C@]12Cc3ccccc3[C@H]1N(C1CCCCC1)C(=O)c1cc(OC)ccc12 | 12.6% (inactive)
COc1cc(OC)cc(C(=O)NCCN2CCC3(CC2)C(=O)NCN3c2ccccc2)c1 | 5.39% (inactive)
C[C@]12CCCCC1=CC(=O)C1C2CC[C@@]2(C)C1C[C@@H](F)[C@@H]2O (stereo not given in full) | -4.28% (inactive)
COc1ccccc1NC(=O)N1C[C@@H]2C[C@@H](C1)c1cccc(=O)n1C2 | 7.15% (inactive)
COc1ccc(C#Cc2ccc([C@H]3[C@H](CO)N4CCCCN(C(=O)Cc5ccccc5)C[C@@H]34)cc2)cc1 | -26.2% (inactive)
O=C(CCC(=O)N1C[C@H]2C[C@@H](C1)c1cccc(=O)n1C2)NCc1ccccc1C(F)(F)F | 25.4% (active)
CCOC(=O)[C@]12Cc3cc(OC)ccc3[C@H]1N(C(C)C)C(=O)c1ccccc12 | 28.6% (active)
Clc1ccc([C@@H]2CC3CCC2N3)cn1 (stereo not given in full) | 2.65% (inactive)
O=C1/C(=C\c2ccc3c(c2)OCO3)N2CCC1CC2 | -2.2% (inactive)
CC(C)CN1Cc2cc(N3CCCCC3)ccc2-n2nncc2C1 | -1.07% (inactive)
O=C(NC1CCCCC1)N1Cc2cc(N3CCCCC3)ccc2-n2nncc2C1 | 18.7% (inactive)
CC(=O)NCC1=C(c2ccc3ccccc3c2)C[C@@H]2CC[C@H]1N2Cc1ccco1 | -2.04% (inactive)
c1cc2c(cc1[C@H]1OC[C@H]3[C@@H]1CO[C@@H]3c1ccc3c(c1)OCO3)OCO2 | -8.32% (inactive)
COC(=O)C1=C(c2ccc(F)cc2OCc2ccccc2)C[C@@H]2CC[C@H]1N2C(=O)NCc1ccc2[nH]ccc2c1 | 5.56% (inactive)
O=S(=O)(c1ccccc1)N1CCC2CCNC2C1 (stereo not given) | -0.751% (inactive)

Structure (SMILES) | CPE inhibition
COc1ccc(C2C=C(C)Oc3c2c(=O)oc2ccccc32)cc1OC (stereo not given) | -10.4% (inactive)
COc1ccc2c(c1)NP(=S)(c1ccccc1)N2 (stereo not given) | 1.27% (inactive)
COc1ccc(-c2ccc([C@H]3[C@H](CO)N4CCCCN(C(=O)Cc5ccncc5)C[C@@H]34)cc2)cc1 | 40.9% (active)
O=C(NCC1=C(c2ccc3ccccc3c2)C[C@@H]2CC[C@H]1N2Cc1ccco1)c1cccs1 | 0.357% (inactive)
C/C=C/c1ccc(C2[C@@H]3CN(S(C)(=O)=O)C[C@H]2N3)cc1 (stereo not given in full) | 62.5% (active)
O=C(O)[C@H]1[C@H](CO)[C@H]2Cn3c(ccc(-c4ccccc4)c3=O)[C@@H]1N2S(=O)(=O)c1ccccc1F | 0.732% (inactive)
CS(=O)(=O)N1CCC2CCNC2C1 (stereo not given) | -6.24% (inactive)
COc1cccc(-c2ccc3n(c2=O)C[C@H]2[C@H](CO)[C@@H](C(=O)O)[C@@H]3N2C(=O)c2cnccn2)c1 | 0.125% (inactive)
COc1cccc(-c2ccc([C@H]3[C@H]4CN(C(=O)Cc5ccncc5)CCCCN4[C@H]3CO)cc2)c1 | 9.07% (inactive)
C/C=C/c1ccc(C2[C@@H]3CN(Cc4cncnc4)C[C@H]2N3)cc1 (stereo not given in full) | 3.65% (inactive)
C[C@]12CCC3C(CC[C@H]4[C@H](O)[C@H](O)CC[C@]34C)C1CCC2=O (stereo not given in full) | -1.57% (inactive)
COC(=O)C1=C(c2ccc(F)cc2OCc2ccccc2)C[C@@H]2CC[C@H]1N2C(=O)NCc1ccc(Cl)cc1 | 91% (active)
c1cc2c(cc1C1OCC3C(c4ccc5c(c4)OCO5)OCC13)OCO2 (stereo not given) | 62% (active)
O=C(Cc1ccncc1)N1CCCCN2[C@@H](CO)[C@H](c3ccc(-c4ccncc4)cc3)[C@@H]2C1 | 8.4% (inactive)
COC(=O)C1=C(c2ccc(F)cc2OCc2ccccc2)C[C@@H]2CC[C@H]1N2C(=O)NCc1ccc(C(C)(C)C)cc1 | -10.5% (inactive)
Cc1ccnc(-n2c(C)cc(/C=C3\C(=O)NC(=S)N(C)C3=O)c2C)c1 | 47.7% (active)
Cc1cc(/C=C2/C(=O)NC(=O)N(Cc3ccco3)C2=O)c(C)n1-c1ccc(C(=O)O)cc1 | -3.34% (inactive)
